For 9 compounds, Potency results are on record in PubChem BioAssay (Tox21).

Results filed as inconclusive are left out. The source made the active and inactive calls. Unless noted, calls follow the shape of the full dose curve.

Assay [1] can be described thus: Nuclear factor erythroid 2-related factor 2/antioxidant responsive element (Nrf2/ARE) small molecule agonists: qHTS cell viability counter screen in human keratinocytes (AID 1919968; active = well fitted curve in the direction sought with a large enough effect in the repeat runs; an effect the other way counts as inactive or inconclusive; also: nearly all actives have a fitted effect of over 55% in size). The method in brief: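 Cytotoxicity was multiplexed with the Nrf2/ARE luciferase assay in the same wells. Stably transfected HaCaT keratinocytes were treated with test compounds for 23 h at 37 C. Cell viability was then measured by CellTiter-Fluor fluorescence.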
In general terms: Quantitative high-throughput screening tests each substance at several concentrations.

Assay [2] is described as follows: Nuclear factor erythroid 2-related factor 2/antioxidant responsive element (Nrf2/ARE) small molecule agonists: luciferase reporter gene qHTS assay in human keratinocytes (AID 1919969). Also: nearly all actives have a fitted effect of over 35% in size. Also: potency is read from the fitted curve at half-maximal effect. In general terms: Reporter assays use an easily measured gene product as a stand-in for the process of interest.
In assay [3] the target is Gonadotropin-releasing hormone receptor (Homo sapiens) (UniProt P30968). Briefly: Human gonadotropin-releasing hormone receptor (GnRHR) small molecule agonists, calcium flux assay in GnRHR-HEK293 cells (AID 1920063). Also: nearly all actives have a fitted effect of over 35% in size. The method in brief:
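Agonist activity was measured as intracellular calcium flux in HEK293 cells engineered to stably express human GnRHR. After dye loading for 1 hour at 37 C, compounds in DMSO were added and fluorescence was followed for 3 minutes.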

In assay [4] the target is KiSS-1 receptor (Homo sapiens) (UniProt Q969F8). Briefly: Human kisspeptin (KISS1R) small molecule agonists, calcium flux assay in KISS1R-HEK293 cells (AID 1920064; active = well fitted curve in the direction sought with a large enough effect in the repeat runs; an effect the other way counts as inactive or inconclusive). The method in brief: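 Agonist activity is monitored as intracellular calcium rise in engineered HEK293 cells carrying human KISS1R. Cells are dye-loaded for 1 h at 37 C before compound addition, and fluorescence is recorded for 3 min.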
Background: Calcium assays in cells follow changes in intracellular calcium, usually with a dye or a luminescent sensor.

Assay [5] in a line: G protein-coupled receptor (GPCR) small molecule agonists, calcium flux assay: HEK293 wild type cell line counter screen (AID 1920065). The method in brief: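 Seed cells, incubate 18 h (37 C, 5% CO2); add calcium dye, 1 h at 37 C; pin-transfer compounds, ATP control or DMSO; read fluorescence 480/540 nm each second for 3 min.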
The nature of assay [6]: p53 small molecule agonists, cell-based qHTS assay with human liver microsomes (AID 1963577).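 Also: p53 response element beta-lactamase reporter cells with liver microsomes plus NADPH.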 The method in brief:
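16 h, 37 C exposure of p53RE-bla cells to compounds with human liver microsomes and NADPH (0.5 mg/mL final each); detection via LiveBLAzer mixture, 2 h dark at room temperature.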

Assay [7] is described as follows: p53 small molecule agonists, cell-based qHTS assay with rat liver microsomes (AID 1963578). The method in brief:
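With rat liver microsomes and NADPH present (0.5 mg/mL final each), p53RE-bla cells are treated with compound for 16 h at 37 C. LiveBLAzer detection mixture is then applied for 2 h at room temperature in the dark.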

Assay [8] in a line: p53 small molecule agonists, cell-based qHTS assay with human liver microsomes: qHTS cell viability counter screen (AID 1963579). Also: nearly all actives have a fitted effect of over 45% in size. The method in brief:
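In this multiplexed counter screen, the reporter plates were subsequently treated with CellTiter-Glo so that cell viability, reflected by luminescence, could be recorded for p53RE-bla cells dosed 16 h with compounds under microsomal activation (HLM and NADPH).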

Assay [9] in a line: p53 small molecule agonists, cell-based qHTS assay with rat liver microsomes: qHTS cell viability counter screen (AID 1963580). Also: nearly all actives have a fitted effect of over 45% in size. The method in brief:
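Luminescent ATP readout (CellTiter-Glo, 30 min at room temperature) reports viability of p53RE-bla HCT-116 cells after 16 h at 37 C with test compounds under metabolic activation by rat liver microsomes and NADPH at 0.5 mg/mL final each.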

The nature of assay [10]: p53 small molecule agonists, cell-based qHTS assay: qHTS cell viability counter screen (AID 1963581). Also: nearly all actives have a fitted effect of over 45% in size. The method in brief:
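Viability was counter-screened in parallel with the p53 agonist reporter by measuring intracellular ATP luminescence in the same HCT-116 p53RE-bla wells after 16 h compound treatment at 37 C.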

Assay [11] addresses 5-hydroxytryptamine receptor 2A (Homo sapiens) (UniProt P28223). Briefly: 5-hydroxytryptamine receptor 2A (HTR2A) small molecule agonists, cell-based qHTS assay (AID 1963587). Also: nearly all actives have a fitted effect of over 30% in size. The method in brief:
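HTR2A-CHO cells, plated 18 h at 37 C/5% CO2, dye-loaded 1 h at 37 C; compounds in DMSO added by pin tool (agonist mode). Intracellular calcium flux read as kinetic fluorescence on FDSS over 2 min at 1 s intervals.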

In assay [12] the target is Muscarinic acetylcholine receptor M1 (Homo sapiens) (UniProt P11229). Briefly: Cholinergic receptor muscarinic 1 (CHRM1) small molecule antagonists, cell-based qHTS assay (AID 1963588). Also: nearly all actives have a fitted effect of over 40% in size. The method in brief:
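Compounds were tested at 15 concentrations in three independent runs. Dye-loaded CHRM1-CHO cells were exposed 5 min at room temperature before stimulation by acetylcholine added at 50nM. Intracellular calcium was read kinetically on FDSS for 3 min.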

The target in assay [13] is Beta-2 adrenergic receptor (Homo sapiens) (UniProt P07550). Briefly: Adrenergic beta2 receptor (ADRB2) small molecule antagonists, cell-based qHTS assay (AID 1963592). Also: series mostly up to about 92 µM; nearly all actives have a fitted effect of over 50% in size. The method in brief:
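Assay format: CHO-ADRB2 cells, 18-20hr seeding at 37C/5% CO2, then compound plus 1nM isoproterenol agonist mix for 0.5hr RT. Homogeneous time-resolved fluorescence cAMP detection after 1hr, expressed as 665/615 nm ratio.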

Assay [14] deals with D(2) dopamine receptor (Homo sapiens) (UniProt P14416). Briefly: Dopamine D2 receptor (DRD2) small molecule agonists, cell-based qHTS assay (AID 1963594). Also: nearly all actives have a fitted effect of over 35% in size. The method in brief: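 HEK293 cells stably expressing DRD2 were cultured 24 h at 37 C, then given Ro20-1724 (0.1 mM final) and compounds for 10 min at room temperature. NKH477 (200nM) was then added for 30 min. cAMP was read by HTRF.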

For assay [15] the target is unchanged. Briefly: Dopamine D2 receptor (DRD2) small molecule antagonists, cell-based qHTS assay (AID 1963595; active = well fitted inhibition curve with a large enough effect in the signal ratio in the repeat runs, with a control signal flat; the % refers to the signal ratio). The method in brief: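 Cells were plated and grown for 24 h at 37 °C. Ro20-1724 (0.1 mM final) went in first, then compound for 10 min. NKH477 (200 nM) with quinpirole (12 nM) followed for 30 min at RT, then HTRF detection reagents for 1 h.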
The nature of assay [16]: p53 small molecule agonists, cell-based qHTS assay (AID 1963582; active = well fitted activation curve with a large enough effect in the signal ratio in the repeat runs, not every such curve was filed as active; the % refers to the signal ratio). The method in brief:
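Cells carrying a p53-responsive bla reporter are treated with test compounds for 16 h at 37 C; beta-lactamase activity is then detected with LiveBLAzer B/G FRET substrate after 2 h at room temperature.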

Assay [17] deals with 5-hydroxytryptamine receptor 2A (Homo sapiens) (UniProt P28223). Briefly: 5-hydroxytryptamine receptor 2A (HTR2A) small molecule antagonists, cell-based qHTS assay (AID 1963586). Also: nearly all actives have a fitted effect of over 45% in size. The method in brief: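 CHO cells stably expressing human HTR2A were plated for 18 h at 37 C, then loaded with calcium dye for 1 h. Compounds were preincubated 5 min at room temperature before DOI (4 nM solution) was added. Kinetic fluorescence was read for 3 min.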

Assay [18] has as its target Muscarinic acetylcholine receptor M1 (Homo sapiens) (UniProt P11229). Briefly: Cholinergic receptor muscarinic 1 (CHRM1) small molecule agonists, cell-based qHTS assay (AID 1963589). Also: nearly all actives have a fitted effect of over 35% in size. The method in brief:
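Cells were plated and incubated 18 h at 37 C/5% CO2, loaded with calcium dye for 1 h at 37 C, then treated with compounds in DMSO. Fluorescence was recorded kinetically at 1 sec intervals.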

Assay [19] can be described thus: cAMP Responsive Elements (CRE) small molecule antagonists, cell-based qHTS assay (AID 1963591; active = well fitted inhibition curve with a large enough effect in the signal ratio in the repeat runs, not every such curve was filed as active; the % refers to the signal ratio). The method in brief:
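Cells (CRE-bla HEK 293T, DMEM with 10% dialyzed FBS and 25 mM HEPES) are seeded and incubated 18 h. Compounds are added with NKH477 agonist at 0.25 uM final for 3 h, then FRET substrate for 2 h.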

Assay [20] in a line: cAMP Responsive Elements (CRE) small molecule agonists, cell-based qHTS assay (AID 1963590). The method in brief:
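Cells carrying a CRE-driven beta-lactamase reporter (HEK 293T) are seeded, incubated overnight (18 h), and treated with test compounds for 3 h at 37 C; reporter activity is then detected with a FRET substrate after 2 h at room temperature.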

Chain of 5-hydroxytryptamine receptor 2A (Homo sapiens) (P28223 whole entry, looked up): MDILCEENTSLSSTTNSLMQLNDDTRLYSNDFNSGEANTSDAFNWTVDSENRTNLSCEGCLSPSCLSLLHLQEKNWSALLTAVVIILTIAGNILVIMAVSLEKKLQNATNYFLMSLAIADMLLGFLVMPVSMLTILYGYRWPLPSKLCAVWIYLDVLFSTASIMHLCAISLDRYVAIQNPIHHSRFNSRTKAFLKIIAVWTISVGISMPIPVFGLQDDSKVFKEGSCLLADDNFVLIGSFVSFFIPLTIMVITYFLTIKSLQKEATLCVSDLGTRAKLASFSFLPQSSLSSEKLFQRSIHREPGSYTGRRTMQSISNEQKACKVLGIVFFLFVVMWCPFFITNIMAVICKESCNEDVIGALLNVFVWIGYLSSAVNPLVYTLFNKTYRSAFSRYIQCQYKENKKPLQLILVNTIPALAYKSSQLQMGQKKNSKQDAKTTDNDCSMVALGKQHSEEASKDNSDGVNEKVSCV
Chain of Gonadotropin-releasing hormone receptor (Homo sapiens) (P30968 whole entry, looked up): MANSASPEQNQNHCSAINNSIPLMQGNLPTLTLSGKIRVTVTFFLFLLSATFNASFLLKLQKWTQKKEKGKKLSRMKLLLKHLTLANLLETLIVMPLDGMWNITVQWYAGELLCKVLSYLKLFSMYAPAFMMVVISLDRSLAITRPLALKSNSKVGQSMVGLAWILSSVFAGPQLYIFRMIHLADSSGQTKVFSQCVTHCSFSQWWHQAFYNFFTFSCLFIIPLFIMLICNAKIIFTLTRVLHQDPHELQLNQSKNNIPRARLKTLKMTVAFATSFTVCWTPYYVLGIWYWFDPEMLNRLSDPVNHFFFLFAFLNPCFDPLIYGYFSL
Chain of Beta-2 adrenergic receptor (Homo sapiens) (P07550 whole entry, looked up): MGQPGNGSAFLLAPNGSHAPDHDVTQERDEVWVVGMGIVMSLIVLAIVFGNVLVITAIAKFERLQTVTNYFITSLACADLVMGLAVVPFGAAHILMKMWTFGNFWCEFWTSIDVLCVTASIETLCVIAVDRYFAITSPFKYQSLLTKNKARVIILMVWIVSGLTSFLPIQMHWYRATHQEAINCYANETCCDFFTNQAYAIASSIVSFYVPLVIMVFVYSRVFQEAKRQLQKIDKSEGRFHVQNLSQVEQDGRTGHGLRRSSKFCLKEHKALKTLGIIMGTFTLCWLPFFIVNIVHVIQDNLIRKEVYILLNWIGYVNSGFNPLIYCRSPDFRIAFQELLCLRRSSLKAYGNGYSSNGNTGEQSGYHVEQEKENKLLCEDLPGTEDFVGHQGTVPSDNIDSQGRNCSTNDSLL
Chain of Muscarinic acetylcholine receptor M1 (Homo sapiens) (P11229 whole entry, looked up): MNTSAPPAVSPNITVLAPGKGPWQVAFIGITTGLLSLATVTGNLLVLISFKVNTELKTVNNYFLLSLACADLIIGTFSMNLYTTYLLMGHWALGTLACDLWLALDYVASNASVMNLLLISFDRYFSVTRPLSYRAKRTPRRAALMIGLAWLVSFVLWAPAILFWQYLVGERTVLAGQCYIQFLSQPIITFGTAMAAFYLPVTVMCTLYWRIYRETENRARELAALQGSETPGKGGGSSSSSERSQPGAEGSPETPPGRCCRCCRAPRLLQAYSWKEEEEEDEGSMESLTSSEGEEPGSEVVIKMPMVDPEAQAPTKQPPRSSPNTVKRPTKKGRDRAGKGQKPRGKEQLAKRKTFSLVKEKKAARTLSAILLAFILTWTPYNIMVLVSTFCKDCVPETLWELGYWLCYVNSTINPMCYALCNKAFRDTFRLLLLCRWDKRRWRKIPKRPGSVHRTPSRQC
Chain of KiSS-1 receptor (Homo sapiens) (Q969F8 whole entry, looked up): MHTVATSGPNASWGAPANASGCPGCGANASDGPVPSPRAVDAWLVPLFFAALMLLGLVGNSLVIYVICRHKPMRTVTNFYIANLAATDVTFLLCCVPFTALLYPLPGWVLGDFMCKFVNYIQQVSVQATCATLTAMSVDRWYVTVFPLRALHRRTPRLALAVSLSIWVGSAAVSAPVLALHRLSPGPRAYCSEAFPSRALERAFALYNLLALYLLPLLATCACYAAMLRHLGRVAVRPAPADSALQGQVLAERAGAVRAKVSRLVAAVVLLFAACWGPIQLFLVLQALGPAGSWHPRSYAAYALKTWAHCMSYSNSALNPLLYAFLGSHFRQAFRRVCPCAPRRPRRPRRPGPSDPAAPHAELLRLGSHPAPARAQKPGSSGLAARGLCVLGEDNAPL
Chain of D(2) dopamine receptor (Homo sapiens) (P14416 whole entry, looked up): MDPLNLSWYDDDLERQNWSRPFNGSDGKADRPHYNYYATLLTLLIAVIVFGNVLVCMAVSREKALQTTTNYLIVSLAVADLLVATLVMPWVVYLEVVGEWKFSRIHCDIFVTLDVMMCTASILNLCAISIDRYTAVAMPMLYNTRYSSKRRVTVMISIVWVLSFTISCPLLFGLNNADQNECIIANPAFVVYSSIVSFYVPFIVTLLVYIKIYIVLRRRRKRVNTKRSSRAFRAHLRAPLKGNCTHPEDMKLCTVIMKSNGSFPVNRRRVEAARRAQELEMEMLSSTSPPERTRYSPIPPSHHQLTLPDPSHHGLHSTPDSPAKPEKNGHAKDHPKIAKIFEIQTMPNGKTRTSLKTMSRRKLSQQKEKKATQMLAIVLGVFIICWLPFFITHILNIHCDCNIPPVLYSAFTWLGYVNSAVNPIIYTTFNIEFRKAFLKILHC

In the case of `COC1=CC(=O)O[C@@H](/C=C/c2ccc3c(c2)OCO3)C1`, the Potency result in assay [1], in assay [2], in [3], in assay [4], in assay [5] and in assay [6] was “inactive” in each case. For the same compound, the Potency entry in assay [7], in assay [8], in assay [9], in [10], in [11] and in assay [12] was “inactive” throughout. The Potency result in assay [13], in assay [14] and in assay [15] was “inactive” in each case.

Turning to `CSSC`, the Potency result in assay [1], in assay [3], in assay [4], in assay [5], in [6] and in assay [7] was “inactive” in each case. Further, the Potency entry in [8], in [9], in assay [16], in assay [17], in assay [11] and in [18] was “inactive” throughout. Further, the Potency result in assay [19], in assay [13] and in [14] was “inactive” in each case. The Potency in assay [2] was 31 µM (active).

For `O=c1[nH]c2cc(Cl)ccc2n1C1CCNCC1`, the Potency entry in assay [1], in assay [2], in assay [3], in [4], in [5] and in assay [6] was “inactive” each time. The Potency entry in [7], in assay [8], in assay [9], in assay [17], in assay [11] and in assay [12] was “inactive” each time. Besides, the Potency entry in assay [18], in [20], in assay [19] and in assay [14] was “inactive” each time.

`Cc1ccccc1C(=O)Nc1cccc(OC(C)C)c1`: the Potency entry in assay [1], in assay [2], in assay [3], in assay [4], in [5] and in assay [6] was “inactive” each time. Also, the Potency entry in assay [7], in [8], in assay [9], in assay [17], in [11] and in assay [12] was “inactive” in each case. Besides, the Potency entry in [18], in [13], in assay [14] and in assay [15] was “inactive” throughout.

Take `CC(Cc1ccc(OCC(=O)O)cc1)NCC(O)c1csc(C(F)(F)F)n1` (stereo not drawn): the Potency result in assay [1], in assay [2], in [3], in assay [4], in assay [5] and in assay [6] was “inactive” in each case. Besides, the Potency result in assay [7], in [8], in [9], in assay [16], in assay [17] and in assay [11] was “inactive” in each case. Besides, the Potency entry in assay [12], in assay [20], in assay [19] and in assay [15] was “inactive” throughout.

Consider `CCC(C)Br` (stereo not drawn), for which the Potency result in assay [1], in assay [2], in assay [3], in assay [4], in assay [5] and in [6] was “inactive” throughout. Also, the Potency entry in assay [7], in assay [8], in assay [9], in assay [16], in assay [17] and in assay [11] was “inactive” in each case. In addition, the Potency result in assay [18], in [20], in assay [19], in [14] and in assay [15] was “inactive” in each case.

Take `COc1ccc(-c2ccccc2)cc1NNC(=O)OC(C)C`: the Potency entry in assay [1], in assay [2], in [3], in assay [4], in [5] and in [6] was “inactive” in each case. The Potency entry in assay [7], in [8], in [10], in assay [16], in [17] and in assay [11] was “inactive” each time. The Potency result in assay [12], in assay [18], in assay [19], in [13] and in assay [15] was “inactive” each time.

As to `CN(CCCC(O)c1cccnc1)N=O` (stereo not drawn), the Potency entry in [1], in [2], in [3], in [4], in assay [5] and in assay [6] was “inactive” throughout. Besides, the Potency result in [7], in assay [8], in assay [9], in assay [16], in assay [17] and in [11] was “inactive” throughout. Further, the Potency entry in assay [12], in assay [18], in [20], in [19], in [13] and in assay [14] was “inactive” in each case. For the same compound, the Potency entry in [15] is “inactive”.

On to `O=[N+]([O-])c1cc([N+](=O)[O-])c2ccccc2c1`, for which the Potency result in [1], in assay [3], in [4], in [5], in [6] and in assay [7] was “inactive” in each case. The Potency entry in assay [16], in assay [11], in assay [13] and in assay [14] was “inactive” throughout. For the same compound, the Potency in assay [2] is 17.2 µM (active).
